This is a sample that favours compounds with a hit; in the whole collection about 2.4% have one here.
D2 antag = D2 dopamine receptor (human) antagonism | HEK293 TREx D2 cells, calcium flux, dopamine EC80 | hit rate 2% among 340,000 | inhibition, % at 10 µM; in the data active = inhibition above about 30%; inactive = below that, where a call was filed
Target sequence (P14416 whole entry, looked up): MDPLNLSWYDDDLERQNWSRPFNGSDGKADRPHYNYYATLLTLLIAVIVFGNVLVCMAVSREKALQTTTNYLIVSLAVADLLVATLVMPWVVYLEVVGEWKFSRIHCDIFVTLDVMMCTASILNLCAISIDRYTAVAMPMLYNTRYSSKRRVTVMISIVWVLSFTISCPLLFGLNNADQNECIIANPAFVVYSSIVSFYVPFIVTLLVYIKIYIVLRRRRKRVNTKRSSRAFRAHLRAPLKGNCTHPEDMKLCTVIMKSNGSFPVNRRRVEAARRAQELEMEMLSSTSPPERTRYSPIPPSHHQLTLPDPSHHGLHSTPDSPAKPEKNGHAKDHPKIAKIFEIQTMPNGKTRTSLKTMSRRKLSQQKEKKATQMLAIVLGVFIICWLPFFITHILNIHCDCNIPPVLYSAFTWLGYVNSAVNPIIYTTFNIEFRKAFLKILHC
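In this primary screen, negative modulation is detected by tracking calcium flux after an EC80 dopamine challenge in inducible HEK293 T-REx D2 cells preexposed to test compound for 180 s.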
D2 PAM-1 = positive allosteric modulators of human D2 dopamine receptor; hit rate 0.34% among 340,000; HEK293 T-REx D2, calcium flux, EC20 dopamine potentiation; potentiation, % at 10 µM; P14416;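 active = potentiation over 3 SD above the plate norm, cut at about 30% in these data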
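Calcium flux readout, no-wash dye, 1 read/s. Inducible HEK293 Trex D2 line, overnight 30 C. Compound alone 180 s (agonist flags), then EC20 dopamine, another 180 s to score potentiation.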
D2 ag-1 = agonists of human D2 dopamine receptor (beta-arrestin); P14416; DiscoveRx PathHunter D2 beta-arrestin, luminescence, 90 min; 100% = 57 uM dopamine signal; activation, % (test concentration not listed); hit rate 0.084% among 360,000; in the data active = activation above about 40%; inconclusive = between about 15% and that limit
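DiscoveRx PathHunter D2 beta-arrestin cells (2,100/well) attached overnight, then compound-stimulated 90 min at 37 C in HBSS/10 mM HEPES/0.1% Tween-20 buffer; beta-galactosidase complementation read by luminescence after 1 h at ambient temperature. Dopamine 57 uM final (EC100) as control.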
D2 ag-2 = agonists of human D2 dopamine receptor | activation, % at 2 µM | P14416 | HEK293 T-REx D2 cells, calcium flux agonist mode | hit rate 0.53% among 340,000 | AID 485358;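 active = activation over 3 SD above normal in the single-dose calcium agonist read, cut at about 30% in these data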
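Tetracycline-induced HEK293 Trex cells with D2 receptor force-coupled to calcium signaling, plated overnight at 30 C and loaded with no-wash calcium dye. Calcium flux read kinetically for 180 s after compound addition; responses flag agonists.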
D2 PAM-2 = human D2 receptor positive allosteric modulation; AID 624464; DiscoveRx D2 beta-arrestin cells, luminescence, 90 min; 100% = 57 uM dopamine signal; potentiation, % (concentration not given with the values); hit rate 0.23% among 360,000; P14416; in the data active = potentiation above about 50%; inconclusive = mostly about 30% to 49%
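D2 cells co-treated with compound plus 50 nM dopamine (EC20) for 90 min at 37 deg C to detect potentiation. Beta-arrestin recruitment was read as enzyme-fragment luminescence after 1 h at ambient temperature. Full response was set by 57 uM dopamine.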
Numbers stand for hits; – = inactive; ? = inconclusive; · = not tested or not shown.

SMILES | D2 antag | D2 PAM-1 | D2 ag-1 | D2 ag-2 | D2 PAM-2
CCCC1(C(=O)OC)NC(c2cccc(F)c2)C2C(=O)N(CC)C(=O)C21 (centres undefined) | 30.8 | – | – | – | –
Cc1oc(-c2ccc(Cl)cc2)nc1CN1CCC(C(=O)NCC2CCCO2)CC1 (centres undefined) | – | – | – | – | –
CC1CCCCC1NC(=O)COC(=O)c1ccc(S(=O)(=O)NCc2ccco2)cc1 (centres undefined) | – | – | – | – | –
CCOC(=O)C(=O)NC12CC3CC(CC(C3)C1)C2 | – | – | – | – | –
O=C(Nc1cccnc1N1CCOCC1)c1cc2ccccc2oc1=O | – | – | – | – | –
CN(C)CCNC(=O)C(=O)c1c(-c2ccccc2)cc2ccccn12 | – | – | – | – | –
O=C(O)CC(NC(=O)C12CC3CC(CC(C3)C1)C2)c1cc([N+](=O)[O-])ccc1Cl (centres undefined) | 72.3 | – | – | – | –
CN(C)c1ccc(O)c2c1CC1CC3[C@@H](N(C)C)C(=O)C(C(N)=O)C(=O)[C@]3(O)C(=O)C1C2=O (some centres undefined) | · | · | ? | · | 61
O=C(CCn1c(=O)sc2ccccc21)NCc1cccs1 | 32.2 | – | – | – | –
CN1C(=O)c2c(C(=O)Nc3ccc(Oc4ccncc4)cc3)[nH]c(-c3ccccc3)c2C1=O | · | · | – | · | –
COc1ccc(C)cc1NC(=O)CNC(c1ccccc1)c1ccccc1 | 37 | – | – | – | –
O=[N+]([O-])c1ccc2ncnc(N3CCN(Cc4ccc5c(c4)OCO5)CC3)c2c1 | 101 | – | ? | 77 | –
CC(=O)c1cc2cc(O)ccc2o1 | – | – | – | – | –
COc1ccc(NC(=O)CN(C)C(=O)c2oc3ccccc3c2C)cc1 | 31 | – | – | – | –
COC(=O)c1ccc(CN2CCCC(CO)(Cc3ccccc3F)C2)cc1 (centres undefined) | 84 | – | – | – | –
CCN(CC)C(=O)CN1C(=O)COc2ccc(S(=O)(=O)N3CCOCC3)cc21 | · | – | · | – | ·
CCOC(=O)C1CCCN(S(=O)(=O)c2ccc(C)cc2)C1 (centres undefined) | – | – | – | – | –
N#Cc1cc(S(=O)(=O)c2ccccc2)c(N)[nH]c1=O | 85.6 | – | – | – | –
O=C(NC1CCCc2ccccc21)C1CCN(S(=O)(=O)c2cccc(C(F)(F)F)c2)CC1 (centres undefined) | – | – | – | – | –
O=C(COC(=O)C1CCN(c2ccc(C(F)(F)F)cn2)CC1)Nc1ccc(Cl)cn1 | – | – | – | – | –
CC1CCN(CCc2nc3cc(NS(=O)(=O)c4ccc(F)cc4)ccc3n2C)CC1 | 36 | · | – | – | –
COc1cccc(/C=N/N2C(=O)CSC2=S)c1O | – | – | – | – | –
CC1CCCN(S(=O)(=O)c2coc(C(N)=O)c2)C1 (centres undefined) | – | – | – | – | –
Cc1ccc(CNC(=O)CN2CCCN(Cc3ccc(F)cc3)S2(=O)=O)cc1 | · | – | · | – | ·
Cc1ccc(-n2nc(C)c(/C=N/NC(=O)c3cccnc3)c2Cl)cc1 | – | – | – | – | –
SMILES | D2 antag | D2 PAM-1 | D2 ag-1 | D2 ag-2 | D2 PAM-2
O=C(CN1C(=O)COc2ccccc21)NCCCN1CCN(Cc2ccccc2)CC1 | – | – | – | – | –
CCCn1c(SCC(=O)c2ccc3c(c2)OCCO3)nc2c1c(=O)n(C)c(=O)n2C | 31 | – | – | – | –
CCNC(=O)N1C(=O)C2(OCCO2)c2ccccc21 | – | – | – | – | –
CC(=O)NC(c1cc(Cl)c2cccnc2c1O)C(C)C (centres undefined) | – | – | · | – | ·
COc1ccccc1CN1C[C@@H]2C[C@@H](C3=Cc4cc(Cl)ccc4OC3)N3CCC[C@@]23C1=O | 31 | – | – | – | –
CN(C)S(=O)(=O)N1CCc2ccc(NC(=O)C3CCCO3)cc2C1 (centres undefined) | 31 | – | – | – | –
Brc1ccc(CNCC2CCCO2)cc1 (centres undefined) | – | – | – | – | –
Cc1ccc2oc(C(Cl)(Cl)Cl)cc(=O)c2c1 | – | – | – | – | 76.0
CC(=O)Nc1ccc(N=Cc2c(O)c3ccccc3oc2=O)cc1 | · | · | – | · | –
COC(=O)CCC(=O)OC1(C)C(=O)C=C2C=C(C3CC3)N(Cc3ccc4c(c3)OCO4)C=C2C1=O (centres undefined) | – | – | – | – | 73
O=C(C(=O)c1cccnc1)c1cccnc1 | · | – | – | · | –
COc1ccc(C2=NN(C(=O)COc3ncnc4ccccc34)C(c3ccco3)C2)cc1 (centres undefined) | – | – | – | – | –
O=S(=O)(c1ccc2c(c1)OCO2)N1CCN(c2nnnn2-c2ccccc2)CC1 | 36 | – | – | – | –
O=[N+]([O-])c1ccccc1/C=C/CN1CCN(Cc2ccc3c(c2)OCO3)CC1 | 31 | – | – | – | –
N/C(CN1CCCC1=O)=N\OC(=O)c1ccc(Cl)cc1 | – | – | – | – | –
O=C(O)CSc1nc2ccccc2n1C1CCCCC1 | – | – | – | – | –
Brc1ccc(C2=Nc3cccc4cccc(c34)N2)o1 | – | – | ? | – | 84
CCN(CC)CCCCN1c2ccccc2Sc2ccccc21 | 47 | – | – | – | –
COc1ccc(/C=C/C(=O)NCC(=O)N/N=C/c2cc(Br)ccc2OC)cc1 | 69.5 | – | – | – | –
Cc1cc(-c2ccc(C(C)C)c(S(=O)(=O)Nc3ccccn3)c2)on1 | 31 | – | – | – | –
CCCCOc1ccc(CN2CCCCC2)cc1 | 52.1 | – | – | – | –
Cc1ccccc1OCC(=O)OCC(=O)Nc1ccc(Cl)cn1 | 30.6 | – | – | – | –
CCOC(=O)C1CCCN(C(=O)c2cc(-c3ccc(F)cc3)nc3ccccc23)C1 (centres undefined) | 47 | – | – | – | –
CC(=O)Nc1sc2c(c1CN1CCN(c3ccccn3)CC1)CCCC2 | – | – | – | – | –
O=S(=O)([O-])CCC[n+]1c(/C=C\Nc2ccccc2)oc2ccc(-c3ccccc3)cc21 | – | – | · | 52 | ·
SMILES | D2 antag | D2 PAM-1 | D2 ag-1 | D2 ag-2 | D2 PAM-2
Nc1[nH]n2c(=O)c3c(nc2c1N=Nc1ccccc1)CCCC3 | 37 | – | – | – | –
O=C(N/N=C/c1ccc(Br)s1)c1c[nH]c2ccccc12 | 34 | – | – | – | –
CC(Oc1ccc(F)cc1)C(=O)Nc1cc(S(=O)(=O)N2CCCCC2)ccc1N1CCOCC1 (centres undefined) | 37 | – | – | – | –
Cc1cc(Br)ccc1N=C1C(=O)Nc2ccccc21 | 59 | – | – | – | –
CC1(C)Cc2c(sc3nc(C4CC4)n(N)c(=O)c23)CO1 | – | – | – | – | –
Cc1ccc(C)c(S(=O)(=O)N2CCN(C(=O)CCNS(=O)(=O)c3ccc(C)c(C)c3)CC2)c1 | – | 32 | – | – | –

Screening data from PubChem.
